Laboratory results reported in PubChem BioAssay AID540341 (National Center for Advancing Translational Sciences (NCATS), 2011).
Results filed as inconclusive are left out. Unmarked numbers belong to inactive results. The call rests on the fitted dose curve; in most records, active means well fitted curve in the direction sought with a large enough effect; inconclusive means small, poorly fitted or top-dose-only effect, or another doubt; inactive means no such curve, though single readings can be large or run the other way.

Molecular target: Lysosomal acid glucosylceramidase (Homo sapiens) (UniProt P04062)
Sequence (P04062 whole entry, looked up): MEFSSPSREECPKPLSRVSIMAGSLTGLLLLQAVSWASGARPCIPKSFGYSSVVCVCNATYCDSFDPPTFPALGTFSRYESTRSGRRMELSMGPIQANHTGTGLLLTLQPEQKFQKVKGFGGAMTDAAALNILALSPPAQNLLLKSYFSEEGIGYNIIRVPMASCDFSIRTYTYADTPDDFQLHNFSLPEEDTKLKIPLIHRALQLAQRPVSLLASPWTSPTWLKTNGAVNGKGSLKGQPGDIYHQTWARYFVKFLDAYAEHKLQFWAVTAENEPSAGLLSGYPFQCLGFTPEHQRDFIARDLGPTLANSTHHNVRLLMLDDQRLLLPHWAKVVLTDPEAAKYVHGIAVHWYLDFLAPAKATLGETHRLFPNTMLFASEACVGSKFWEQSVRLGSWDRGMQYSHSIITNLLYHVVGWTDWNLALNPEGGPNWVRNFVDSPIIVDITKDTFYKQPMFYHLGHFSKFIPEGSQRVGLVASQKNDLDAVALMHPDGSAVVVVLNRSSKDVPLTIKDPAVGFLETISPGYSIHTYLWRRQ
Test: Activators of Human alpha-Glucosidase as a Potential Chaperone Treatment of Pompe Disease: Glucocerebrosidase Counter Screen
Conditions: Purified GBA enzyme, 4MU-beta-glucoside fluorescence, 40 min; series mostly up to 57.1 µM; activity change, negative = inhibition: at the top concentration
From the text: Alpha-glucosidase is responsible for hydrolysis of terminal, non-reducing 1,4-linked alpha-D-glucose residues with release of alpha-D-glucose. It is a lysosomal hydrolase that is required for the degradation of a small percentage (1-3%) of cellular glycogen in human. Deficiency of this enzyme results in glycogen-storage disease type II (GSDII), also referred to as Pompe disease, an autosomal recessive disorder. Structurally normal glycogen is accumulated in lysosomes and cytoplasm in affected patients, primarily in muscle tissues. Excessive glycogen storage within lysosomes may interrupt normal functioning of other organelles and leads to cellular injury. In turn, this leads to enlargement and dysfunction of the entire organ involved (eg, cardiomyopathy and muscle weakness). It has reported that the improper folding and trafficking of alpha-glucosidase resulting from the genetic mutations may account for a significant number of Pompe patients. […] We optimized this alpha-glucosidase assay in 1536-well plate format for identifying the novel small molecule inhibitors with the structures other than the sugar analogs in order to develop the new pharmacological chaperones. NIH Chemical Genomics Center [NCGC] NIH Molecular Libraries Probe Production Centers Network [MLPCN] MLPCN Grant: MH086442-01 Assay Submitter (PI): Wei Zheng
This is a fluorogenic enzyme assay with 4-methylumbelliferyl-beta-D-glucopyranoside as the substrate and purified wildtype glucocerebrosidase as the enzyme preparation. Upon the hydrolysis of this fluorogenic substrate, the resulting product, […] which can be detected by a standard fluorescence plate reader. Data were normalized to the controls for basal activity (without enzyme) and 100% activity (with enzyme). The AC50 values were determined from concentration-response data modeled with the standard Hill equation. Assay buffer: 50 mM citric acid (titrated with potassium phosphate to pH 5.0), 100 mM potassium chloride, 10 mM sodium chloride, 1 mM magnesium chloride, 0.01% Tween-20. 1536-well assay protocol: (1) Add 2 ul/well of glucocerebrosidase enzyme solution (5 nM final) (2) Add 23 nL compounds in DMSO solution. The final titration was 0.5 nM to 58 uM. (3) Add 2 ul of substrate (1 mM final) (4) Incubate at 37C for 40 min. (5) Add 2 ul stop solution (1M NaOH and 1M Glycine mixture, pH 10) (6) Detect the assay plate in a ViewLux plate reader (PerkinElmer) with Ex=365 nm and Em=440nm. Keywords: Glucocerebrosidase, beta-glucosidase, Gaucher Disease, pharmacological chaperone, chaperone therapy, high throughput screening, glucocerebrosidase inhibitor, MLSMR, MLSCN, NIH Roadmap, qHTS and NCGC

| Structure (SMILES) | activity change, negative = inhibition |
| --- | --- |
| COc1ccc(CCn2c(=S)[nH]c(=O)c3c(C)cc(C)nc32)cc1OC | -5.66% |
| CCCN1CNc2c(c(=O)[nH]c(=S)n2CCc2cccc(C)c2C)C1 | 0.391% |
| COc1ccc(CCn2c(=S)[nH]c(=O)c3[nH]cnc32)cc1OC | -5.98% |
| CCCN1CNc2c(c(=O)[nH]c(=S)n2CCc2cc(Cl)ccc2Cl)C1 | -1.89% [at 48.8 µM] |
| CCCN1CNc2c(c(=O)[nH]c(=S)n2CCc2c(C)cccc2C)C1 | 0% |
| OCCNc1nc(-c2cccs2)nc2ccccc12 | 0% |
| CCCN1CNc2c(c(=O)[nH]c(=S)n2CCc2ccc(C)c(C)c2)C1 | 0% |
| COc1ccc(CCc2c[nH]c(=O)c3cncnc23)cc1OC | 2.44% |
| COc1ccc(CCn2c3c(c(=O)[nH]c2=S)CN(C(C)C)CN3)cc1OC | 0% |
| CCCN1CNc2c(c(=O)[nH]c(=S)n2CCc2ccsc2)C1 | 0% |
| CCCN1CNc2c(c(=O)[nH]c(=S)n2CCC(C)(C)C)C1 | 0% |
| CCCN1CNc2c(c(=O)[nH]c(=S)n2CCc2ccc(C)cc2C)C1 | -4.57% |
| O=S(=O)(c1ccc(Cl)cc1)N1CCN(c2nc(-c3cccs3)nc3ccccc23)CC1 | 0% |
| CCCN1CNc2c(c(=O)[nH]c(=O)n2CCc2ccc(OC)c(OC)c2)C1 | 0% |
| COc1ccc(CCn2c3c(c(=O)[nH]c2=S)CN(c2ccccc2)CN3)cc1OC | 0% |
| O=S(=O)(c1ccc(Cl)cc1)N1CCN(c2nc(Nc3cc(Cl)ccc3O)nc3ccccc23)CC1 | 0% [at 48.8 µM] |
| c1csc(-c2nc(NCC3CCCO3)c3ccccc3n2)c1 (stereo unspecified) | 0% [at 48.8 µM] |
| COc1ccc(C#Cc2cnc(Cl)c3cncnc23)cc1OC | 1.38% [at 48.8 µM] |
| CCCN1CNc2c(c(=O)[nH]c(=S)n2CCc2cc(C)ccc2C)C1 | 0% |
| CCCN1CNc2c(c(=O)[nH]c(=S)n2Cc2ccc(OC)c(OC)c2)C1 | 0% |
| COc1ccc(C#Cc2c[nH]c(=O)c3cncnc23)cc1OC | -3.96% |
| COc1ccc(CCn2c(=S)[nH]c(=O)c3nccnc32)cc1OC | 0% |
| CCCN1CNc2c(c(=O)[nH]c(=S)n2CCc2cccc(Cl)c2Cl)C1 | -9.82% |
| CCCN1CNc2c(c(=O)[nH]c(=S)n2CCc2ccc3c(c2)OCCO3)C1 | 0% |
| CCCN1CNc2c(c(=O)[nH]c(=S)n2CCc2cc(Cl)cc(Cl)c2)C1 | -2.31% [at 48.8 µM] |
| COc1ccc(CCn2c3c(c(=O)[nH]c2=S)CN(C)CN3)cc1OC | 0% |
